TDP1 cell CPT: DT40-hTDP1 cell growth loss with CPT; chicken DT40 Tdp1-/-;hTDP1 cells + 20 nM CPT, ATP luminescence, 48 h; Potency, µM (doses to about 46.2 µM), without a hit: at the top dose activity change, negative = growth inhibition, actives largely listed as inhibitors; actives 12% (n = 420,000); AID 686979; further: potency means the concentration at half of the fitted maximal effect; nearly all actives have a fitted effect of over 55% in size
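Chicken DT40 Tdp1-/- cells complemented with human TDP1, 400 cells/well, exposed to compounds plus 20 nM camptothecin for at least 48 h at 37 C; viability read as ATP content by CellTiter-Glo luminescence.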
HT1080-NT tox: kills 2HG-producing HT-1080-NT fibrosarcoma cells | HT-1080-NT fibrosarcoma viability, CellTiter-Glo ATP luminescence, 48 h | Potency, µM (doses to about 46.1 µM), inactives show at the top dose activity, negative = less viability, actives largely listed as cytotoxic | actives 1.6% (n = 360,000);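 further: NT is the 2HG producing partner of a matched IDH1 knockdown line; potency means the concentration at half of the fitted maximal effect; 0% = DMSO-treated cells and -100% = media-only wells without cells; nearly all actives have a fitted effect of over 55% in size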
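Fibrosarcoma NT cells, 750 per well in 5% FBS RPMI, were exposed to compound for 48 hours. Viability: CellTiter-Glo luminescence.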
HT1080 IDH1KD tx: toxicity to HT-1080 IDH1 knockdown cells (counter line); HT-1080 IDH1 knockdown viability, ATP luminescence, 48 h; Potency, µM (series often up to 46.1 µM), without a hit: at the highest dose activity, negative = toxicity, actives largely listed as cytotoxic; actives 2% (n = 360,000); AID 686971;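 further: potency means the concentration at half of the fitted maximal effect; 0% = DMSO wells and -100% = cell-free medium wells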
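Assay cells: HT-1080 with IDH1 knockdown, 750 per well, RPMI/5% FBS. Exposure: 48 h at 37 °C following 2 h pre-incubation. Read: CellTiter-Glo luminescence; fitted concentration-response, curve class assigned.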
TDP1 cell noCPT: qHTS for Inhibitors of human tyrosyl-DNA phosphodiesterase 1 (TDP1): qHTS in cells in absence of CPT; Potency, µM (top dose mostly 46.2 µM), for inactives: at the top dose activity change, negative = growth inhibition, hits mostly inhibitors; AID 686978, 2013; DT40 Tdp1-/- hTDP1 cells, no CPT, ATP luminescence, 48 h; actives 15% (n = 420,000); further: potency means the concentration at half of the fitted maximal effect; nearly all actives have a fitted effect of over 55% in size
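Chicken DT40 Tdp1-/- cells stably complemented with human TDP1 were seeded at 400 cells/well with DMSO in place of 20 nM camptothecin. After compound pinning, cells grew at least 48 hr at 37 °C; viability read by CellTiter-Glo luminescence.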
IL-1B inflam inh: inhibitors of inflammasome signaling (IL-1 beta secretion). activity change, % at 57.5 µM. actives 4.7% (n = 360,000). THP-1 LPS/ATP IL-1B secretion, AlphaLISA, 16 h; active compounds read low; in the data active means activity change below about -50%; inconclusive means mostly about -30% to -49%
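THP-1 cells pretreated 1 hr with compounds (up to 57.5 uM final), then stimulated with LPS (250 ng/mL final) plus ATP (1.25 mM final); secreted IL-1B measured by AlphaLISA after 16 hr, decreased signal indicating inhibition.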
* hit, by the source's call; [ ] = another dose, or the depositor's remark. Compounds with a hit are over-represented: about 19% of the library has one in this group of screens. Unless noted, the call rests on the fitted dose curve; in most records, active means well fitted curve in the direction sought with a large enough effect; inconclusive means small, poorly fitted or top-dose-only effect, or another doubt; inactive means no such curve, though single readings can be large; an effect the other way counts as inactive or inconclusive. Unless noted, on the % scale 0 is the no-effect control and ±100 the full control effect.

For Cc1cccc(NC(=O)C(C)OC(=O)c2ccccc2NS(=O)(=O)c2cc(C)c(C)c([N+](=O)[O-])c2)c1 (stereo not given) the results were TDP1 cell CPT 16µM*, HT1080-NT tox -4%, HT1080 IDH1KD tx -5%, TDP1 cell noCPT inconclusive and IL-1B inflam inh 4.
For Cc1ccc(NS(=O)(=O)c2cc(C(=O)OCC(=O)NCC3CCCO3)ccc2C)cc1 (stereo not given) the results were TDP1 cell CPT 21%, HT1080-NT tox -3%, HT1080 IDH1KD tx 6%, TDP1 cell noCPT -5% and IL-1B inflam inh 29.
`CCCN(CCC)S(=O)(=O)c1ccc2c(c1)N(CC(=O)NC(C)c1ccccc1)C(=O)CS2` (stereo not given) gave TDP1 cell CPT inconclusive and TDP1 cell noCPT 23µM*.
Screening O=C(NCC1CCCO1)c1cc([N+](=O)[O-])ccc1N1CCC(Cc2ccccc2)CC1 (stereo not given) returned TDP1 cell CPT inconclusive, HT1080-NT tox -6%, HT1080 IDH1KD tx -27%, TDP1 cell noCPT 23µM* and IL-1B inflam inh -12.
Screening FC(F)(F)c1ccc(Oc2ccc3cc(Br)ccc3c2)nc1 returned TDP1 cell CPT -6%, HT1080-NT tox 4%, HT1080 IDH1KD tx 14%, TDP1 cell noCPT -4% and IL-1B inflam inh 0.
For CCC(=O)N1c2ccc(S(=O)(=O)CCC(=O)NCc3ccc4c(c3)OCO4)cc2CC1C (stereo not given) the results were TDP1 cell CPT -30%, HT1080-NT tox 0%, HT1080 IDH1KD tx -5%, TDP1 cell noCPT inconclusive and IL-1B inflam inh 1.
Screening COc1cccc2cc(C(=O)c3ccc([N+](=O)[O-])cc3)oc12 returned TDP1 cell CPT 4%, HT1080-NT tox 1%, HT1080 IDH1KD tx -9%, TDP1 cell noCPT -12% and IL-1B inflam inh -18.
Screening C#CCn1c(S(=O)(=O)Cc2ccccc2Cl)nc(-c2ccccc2)c1-c1ccccc1 returned TDP1 cell CPT 18µM*, HT1080-NT tox -1%, HT1080 IDH1KD tx -7%, TDP1 cell noCPT inconclusive and IL-1B inflam inh inconclusive.
COc1cccc(C(=O)OCC(=O)NCC2CCCO2)c1 (stereo not given) was read as TDP1 cell CPT -11%, HT1080-NT tox 11%, HT1080 IDH1KD tx 17%, TDP1 cell noCPT -11% and IL-1B inflam inh 9.
`COc1cccc(CNC(=O)CN(C)S(=O)(=O)c2ccc3c(c2)n(C)c(=O)c(=O)n3C)c1` gave TDP1 cell CPT 6%, HT1080-NT tox 3%, HT1080 IDH1KD tx 12%, TDP1 cell noCPT 19% and IL-1B inflam inh -3.
Screening CSc1ccc(/C=N/N(C)S(=O)(=O)c2ccc(C)cc2)cc1 returned TDP1 cell CPT inconclusive, HT1080-NT tox 2%, HT1080 IDH1KD tx 1%, TDP1 cell noCPT 7.3µM* and IL-1B inflam inh -15.
COc1ccccc1-c1c(C(F)(F)F)oc2c(CN3CCCCC3C)c(O)ccc2c1=O (stereo not given) was read as TDP1 cell CPT inconclusive and TDP1 cell noCPT -30%.
COc1cc(C)c(S(=O)(=O)NOCc2ccccc2)c(C)c1C was read as TDP1 cell CPT -9%, HT1080-NT tox -4%, HT1080 IDH1KD tx -3%, TDP1 cell noCPT inconclusive and IL-1B inflam inh 0.
Screening COC(=O)c1ccc(CNC(=O)COC(=O)/C=C/c2ccc(O)c(OC)c2)cc1 returned TDP1 cell CPT inconclusive, HT1080-NT tox 8%, HT1080 IDH1KD tx 8%, TDP1 cell noCPT inconclusive and IL-1B inflam inh -68*.
For Cc1ccccc1Oc1nc2c(c(=O)n(C)c(=O)n2C)n1Cc1ccc(Br)cc1 the results were TDP1 cell CPT -7% and TDP1 cell noCPT -11%.
For CC(C)C(=O)N1CCC1(C)C(=O)NCc1ccc(C(C)(C)C)cc1 (stereo not given) the results were TDP1 cell CPT inconclusive, HT1080-NT tox 12%, HT1080 IDH1KD tx 5%, TDP1 cell noCPT inconclusive and IL-1B inflam inh 25.
Screening Cc1occc1C(=O)NCCCc1ccccc1 returned TDP1 cell CPT inconclusive, HT1080-NT tox -8%, HT1080 IDH1KD tx -6%, TDP1 cell noCPT -8% and IL-1B inflam inh -2.
CCCCc1ccc(C(=O)Nc2ccc3nc(N4CCN(CC)CC4)cc(C)c3c2)cc1 was read as TDP1 cell CPT 3.7µM* and TDP1 cell noCPT 2.9µM*.
Screening S=C(NCc1ccccc1)NC1CCCc2ccccc21 (stereo not given) returned TDP1 cell CPT inconclusive, HT1080-NT tox -24%, HT1080 IDH1KD tx -7%, TDP1 cell noCPT inconclusive and IL-1B inflam inh -57*.
Screening CC(C)(C)c1ccc(OCC(=O)N(Cc2ccco2)Cc2ccccc2F)cc1 returned TDP1 cell CPT inconclusive and TDP1 cell noCPT 21µM*.
`NS(=O)(=O)c1cccc(NC(=O)c2cccc3c(Br)cccc23)c1` gave TDP1 cell CPT -4%, HT1080-NT tox -4%, HT1080 IDH1KD tx -19%, TDP1 cell noCPT 4% and IL-1B inflam inh 4.
Screening CCN(CC)c1ccc(NC(=O)/C=C/c2cc(Br)ccc2OC)cc1 returned TDP1 cell CPT inconclusive, HT1080-NT tox 0%, HT1080 IDH1KD tx 1%, TDP1 cell noCPT inconclusive and IL-1B inflam inh -29.
Screening CCOC(=O)c1c(NC(=O)Cn2c(C)nc3ccccc32)sc2c1CCC2 returned TDP1 cell CPT 21µM*, HT1080-NT tox -11%, HT1080 IDH1KD tx -20%, TDP1 cell noCPT 12µM* and IL-1B inflam inh 31.
Screening CCCCNCC#CCOc1cc(C)ccc1C(C)C returned TDP1 cell CPT inconclusive, HT1080-NT tox -18%, HT1080 IDH1KD tx -1%, TDP1 cell noCPT inconclusive and IL-1B inflam inh -70*.
For COCCCNC(=O)CN1C(=O)c2cccnc2Sc2ccccc21 the results were TDP1 cell CPT -7% and TDP1 cell noCPT -9%.

Assay outcomes (PubChem BioAssay)
